Measurements: PubChem BioAssay AID720518 (National Center for Advancing Translational Sciences (NCATS), 2013)
Inconclusive results are not listed. Values without a mark were called inactive. Calls come from the whole dose curve.

Test: qHTS for Inhibitors of Cell Surface uPA Generation: Wild-type Protective Antigen (WT-PrAg) Counterscreen for Cherry-picked Compounds; note: 0% is about no effect
Conditions: cells, WT protective antigen toxicity counterscreen; series mostly up to 115 µM; activity (protection): at the top concentration

Row | Compound | activity (protection) [%]
1 | CCC1(CC)NC(=O)N(CC(=O)OCC(=O)c2cc(C)c(C)cc2C)C1=O | -0.796
2 | O=C1NCCN1C(=O)N(c1ccccc1)c1ccccc1 | -0.281
3 | CCOc1ccc(C2(C)CC(=O)N(C)C2=O)cc1 (stereo not drawn) | -1.37
4 | C#CCN1C=C(C(=O)OCC)C(C)NS1(=O)=O (stereo not drawn) | 1.5
5 | O=c1ccc(S(=O)(=O)N2CCCC2)c[nH]1 | -0.609
6 | O=C(O)CC1(CC(=O)NCc2ccc(Cl)cc2)CCCCC1 | -0.619
7 | COc1ccc(Cc2nnc(NC(=O)Nc3ccc(F)cc3)s2)cc1 | 6.85
8 | CCOC(=O)c1c(NC(=S)NC)sc2c1CCCC2 | -0.204
9 | COc1ccc(-c2cc3nc(-c4ccccc4)cc(N4CCCC(O)C4)n3n2)cc1 (stereo not drawn) | 2.16
10 | O=C(NNC(=O)c1cccc(-n2cccc2)c1)c1ccc(F)cc1 | -0.872
11 | O=[N+]([O-])c1cccc2c(N3CCOCC3)ccnc12 | -2.37
12 | O=c1[nH]c2c(s1)C(c1ccc(O)cc1)C1C3CCC(C3)C1S2 (stereo not drawn) | 4.5
13 | CCC(=O)N1CCC(NC(=O)Nc2ccc(OC(F)(F)F)cc2)CC1 | -0.144
14 | O=C1c2ccccc2[C@@H]2C[C@H](NC34CC5CC(CC(C5)C3)C4)[C@@H](O)CCN12 | -1.03
15 | C=CCn1c(C)cc(C(=O)COC(=O)/C=C/c2cccc(OC)c2)c1C | -1.08
16 | C[C@H](CO)N1C[C@H](C)[C@H](CN(C)S(=O)(=O)c2cn(C)cn2)Oc2ccc(NC(=O)Nc3ccc(C(F)(F)F)cc3)cc2CC1=O | 0.316
17 | O=C(CCN1CCN(c2ccccc2F)CC1)Nc1ccc(F)cc1 | -2.31
18 | Cc1ccccc1-c1nnc(SCC(=O)NCC2CCCO2)o1 (stereo not drawn) | 0.534
